# Bioassay records as filed in PubChem BioAssay.
# Kir21 inh = inhibitors of mouse Kir2.1 inward-rectifier potassium channel. Inward rectifier potassium channel 2 (Mus musculus), P35561. HEK293-Kir2.1, FluxOR thallium flux fluorescence; stronger effect = lower value. B-score at 10 µM. 0.85% of 310,000 active;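 active means fluorescence ratio B-score at or below minus 3 SD of library scores, with starting-brightness B-score within 2 SD, cut at about -4.2 in these data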;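 further: channel flux triggered by added potassium and thallium sulfate stimulus; B-score of peak minus minimum fluorescence over baseline after thallium stimulus; more negative B-score means stronger Kir2.1 block with less thallium influx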
# KCNK3 inh = human KCNK3 channel inhibitors, primary screen, CHO cells, FluxOR thallium flux, B-score | 0.84% of 340,000 active | B-score at 10 µM | FluxOR fluorescence; stronger effect = lower value | AID 602410, 2012 | Potassium channel subfamily K member 3 (Homo sapiens), O14649;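 active means B-score under library mean minus 4 SD, starting fluorescence ratio at most library mean plus 5 SD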;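 further: more negative B-score means stronger inhibition of thallium flux through KCNK3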
# Target sequence (O14649 whole entry, looked up): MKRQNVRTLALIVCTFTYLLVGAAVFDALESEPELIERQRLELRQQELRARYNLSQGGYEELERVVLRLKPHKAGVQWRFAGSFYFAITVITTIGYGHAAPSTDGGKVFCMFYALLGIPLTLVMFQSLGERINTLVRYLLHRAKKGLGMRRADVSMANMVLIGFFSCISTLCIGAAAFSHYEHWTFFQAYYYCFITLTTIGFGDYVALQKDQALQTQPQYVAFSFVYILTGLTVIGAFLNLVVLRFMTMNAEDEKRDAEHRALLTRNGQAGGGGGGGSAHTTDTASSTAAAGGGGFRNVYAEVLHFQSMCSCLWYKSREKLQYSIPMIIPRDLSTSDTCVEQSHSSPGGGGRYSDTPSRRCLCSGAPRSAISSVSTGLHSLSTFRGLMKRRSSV
# TMEM16A act = TMEM16A chloride channel activators or potentiators, primary screen, cell-based, HTS; Anoctamin-1 (Mus musculus), Q8BHY3; HEK293 TMEM16A/YFP-H148Q/I152L, iodide quench fluorescence; stronger effect = lower value; B-score at 10 µM; 0.3% of 340,000 active; AID 623877, 2012;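 active means fluorescence-ratio B-score plate-corrected deviation score at least 3 library SD below zero, with starting fluorescence score within 5 deviations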;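 further: channel opened by trigger with iodide after compound preincubation; score built on the fluorescence ratio of max minus min over baseline; more negative score means more quench and so TMEM16A activation or potentiation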
# ANO1 block = TMEM16A chloride channel inhibitors, primary screen, cell-based, HTS; 1.2% of 310,000 active; AID 588511, 2011; Anoctamin-1 (Mus musculus), Q8BHY3; normalized B-score (activity score, 25-100; higher = stronger inhibition) at 10 µM; HEK293 TMEM16A/YFP iodide influx fluorescence, ionomycin;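 active means ratio plate-corrected score three or more library SD toward inhibition, starting fluorescence score within five deviations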;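 further: score derived from kinetic fluorescence span divided by baseline fluorescence per well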
# KCNK9 block = KCNK9 potassium channel inhibitors, primary screen, HEK293 cells, thallium flux; B-score at 10 µM; 1.2% of 310,000 active; FluxOR thallium flux fluorescence; stronger effect = lower value; Potassium channel subfamily K member 9 (Homo sapiens), Q9NPC2;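 active means ratio B-score over 3 SD below the library mean, with starting fluorescence within 5 SD of its mean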;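 further: negative B-score means less thallium flux so channel inhibition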
# KCNK9 inh conf = KCNK9 potassium channel inhibitors, confirmation, HEK293 cells, thallium flux, duplicate; inhibition, % at 10 µM; shares compounds with KCNK9 block; 43% of 4,900 active; AID 492992, 2010; FluxOR thallium flux fluorescence;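 active means thallium signal inhibited by more than 5 SD of the compound-free buffer control wells, on both duplicate plates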;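 further: 0% = assay buffer control wells without compound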
# Kir21 sel = mouse Kir2.1 channel inhibition, confirmation, selectivity assay for KCNK9 modulator project, cell-based, HEK293, thallium flux; shares compounds with KCNK9 block; Kir2.1 cells, FluxOR thallium flux fluorescence; inhibition, % at 10 µM; 4% of 4,900 active;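 active means thallium signal drop more than 5 SD beyond the mean of the no-compound control wells, seen in both duplicate plates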;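 further: signal is fluorescence rise after thallium addition divided by baseline fluorescence; plate controls were assay buffer only for no effect and full block by chlorpromazine control for full effect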
# HEK293 Tl ctr = thallium flux in non-induced HEK293 cells, confirmation, counter-screen for KCNK9 inhibitor project, cell-based, second counter screen, non-induced KCNK9-HEK293. inhibition, % at 10 µM. 40% of 4,900 active. FluxOR thallium flux. shares compounds with KCNK9 block;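 active means thallium signal drop beyond 5 SD of the untreated control mean, on both duplicate plates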;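 further: plate controls were buffer only IC0 wells for no effect and SID17386958 at its maximal inhibitory level for full effect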
# Starred values were filed as active, the others as inactive; i = inactive; / = no result shown. Rows were chosen to be rich in hits. Some 3.5% of all compounds tested hit in one or more screens of this group.
SMILES,Kir21 inh,KCNK3 inh,TMEM16A act,ANO1 block,KCNK9 block,KCNK9 inh conf,Kir21 sel,HEK293 Tl ctr
Cc1ccc(N/C(N)=N/c2nc(C)cc(C)n2)cc1,-0.02,i,i,i,i,/,/,/
COC(=O)C1=C(C)NC(C)=C(C(=O)OC)C1c1ccc(OC(=O)c2oc3ccccc3c2C)c(OC)c1,2.22,i,i,i,-9.59*,62.0%*,i,33.5%*
CCCc1cc(=O)n2[nH]c(-c3cc(OC)c(OC)c(OC)c3)nc2n1,-0.49,i,i,i,i,/,/,/
Cn1c(Sc2ccc(Cl)cc2)c(C=O)c2ccccc21,-0.36,i,i,i,-8.2*,57.0%*,i,46.0%*
CCOC(=O)c1c(C)oc2cc(Br)c(OC(C)C(=O)OCC)cc12 (configuration not stated),-0.77,i,i,25*,i,i,i,i
N#C/C(=C\c1ccc(C(=O)O)cc1)c1nc2sc3c(c2c(=O)[nH]1)CCCC3,/,i,i,/,/,/,/,/
CCOC(=O)c1ccc(S(=O)(=O)N2CCN(CCc3ccncc3)CC2)cc1,/,i,i,/,/,/,/,/
CCCCn1c(N)c(N(CC(C)C)C(=O)c2cccc(-n3cnnn3)c2)c(=O)[nH]c1=O,-0.08,i,i,i,i,/,/,/
O=C(O)CC1S/C(=N/N=C/c2ccc([N+](=O)[O-])cc2)N(c2ccc(O)cc2)C1=O (configuration not stated),0.38,i,i,i,i,/,/,/
Cc1ccn2c(C(=O)CSc3ccc(Cl)cc3)c(C)nc2c1,0.06,i,i,i,i,/,/,/
COc1ccc(NC(=O)CSc2n[nH]c(N)n2)c([N+](=O)[O-])c1,-0.2,i,i,i,i,/,/,/
O=C(C1CCCN(Cc2ccncc2)C1)N1CCc2ccccc2C1 (configuration not stated),1.35,i,i,i,i,/,/,/
Cc1ccc(SCC(=O)Nc2ccccc2C(=O)O)cc1,0.84,i,i,i,i,/,/,/
Cc1ccc(CNC(=O)c2cc(-c3ccccc3)n(Cc3cc(C)no3)n2)cc1,/,i,i,i,/,/,/,/
COc1ccc(C2CC(=O)C=C(NC3CCCC3)C2)cc1 (configuration not stated),-0.95,i,i,i,i,/,/,/
COc1ccccc1C1(CC(=O)O)CCOC(C(C)C)C1 (configuration not stated),-0.33,i,i,i,i,/,/,/
O=S(=O)(c1ccccc1)N1N=C(c2ccc(O)cc2)CC1c1ccco1 (configuration not stated),-1.94,i,i,i,i,/,/,/
O=C(CSc1nc2ccc(NC(=O)CSc3nnnn3-c3ccccc3)cc2s1)Nc1ccccc1,1.16,i,i,i,i,/,/,/
CN(CC(=O)Nc1cccc(F)c1)CC(=O)Nc1cc(S(=O)(=O)N2CCOCC2)ccc1Cl,/,i,i,/,/,/,/,/
O=C(O)C(c1ccccc1)C1(O)CC2CCC1C2 (configuration not stated),/,i,i,/,/,/,/,/
COc1ccccc1N1C(C)=CC(=C(C#N)c2nc3ccccc3s2)C=C1C,-3.5,i,i,i,-8.36*,37.0%*,i,70.0%*
CN(C)C(CNc1ncnc2sc3c(c12)CCCCC3)c1ccco1 (configuration not stated),-0.67,i,i,i,i,i,i,i
O=C(OC1C2CCC1C1CN(CCc3ccccc3)CC12)c1ccccc1 (configuration not stated),-7.36,i,i,i,i,i,i,i
Cc1ccc(S(=O)(=O)N2CCSC2C(=O)O)cc1 (configuration not stated),1.9,i,i,i,i,/,/,/
Cc1sc2nc(CSc3ccccc3)nc(N3CCN(C)CC3)c2c1C,-4.69*,i,i,i,i,i,i,29.5%*
SMILES,Kir21 inh,KCNK3 inh,TMEM16A act,ANO1 block,KCNK9 block,KCNK9 inh conf,Kir21 sel,HEK293 Tl ctr
COC(=O)CCC(=O)N1CCCC(C(=O)c2ccc(Cl)cc2C)C1 (configuration not stated),0.28,i,i,i,i,/,/,/
COc1ccc(C(C)=O)cc1CSc1nc2ccccc2c(=O)n1-c1ccccc1C,-0.79,i,i,i,-8.98*,32.5%*,i,32.5%*
COc1cccc(OC)c1C(=O)Nc1cccc(NC(=O)c2cccs2)c1,0.04,i,i,i,-10.6*,50.0%*,i,28.5%*
O=C(Nc1ccc(F)cc1)/C(=C1/CCCCCN1)[N+](=O)[O-],-1.64,i,i,i,i,/,/,/
O=C(Nc1ccc(Cl)c(Cl)c1)Nc1cc(S(=O)(=O)N2CCOCC2)ccc1N1CCCC1,2.04,i,i,i,i,/,/,/
COc1ccc(C(=O)N2CCN(c3ccccc3Cl)CC2)cc1S(=O)(=O)NC1CC1,/,i,i,/,/,/,/,/
Cc1cccc(N2CCN(c3nc(C)cc(C)c3C#N)CC2C)c1 (configuration not stated),-0.01,i,i,i,-8.44*,74.5%*,i,46.5%*
COc1cc(/C=C2\SC(=O)N(CCN)C2=O)ccc1OS(=O)(=O)c1cc(C)ccc1C,-1.18,i,i,/,i,/,/,/
Cc1nn(Cc2cccc(C(=O)NC(C)c3ccc(C(C)(C)C)cc3)c2)c(C)c1[N+](=O)[O-] (configuration not stated),0.34,i,i,i,i,/,/,/
O=C(c1ccc(Cl)cc1)C1CCCN(Cc2ccc(Oc3ncccn3)cc2)C1 (configuration not stated),0.32,i,i,i,i,/,/,/
O=C(COc1ccccc1-c1ccccc1)N/N=C/c1cccc2ccccc12,-0.57,i,i,i,i,/,/,/
